Sampled rows, rich in hits. Any-hit rate of the full collection: about 0.43%.
GLA spleen mod: alpha-galactosidase A (human) modulation. P06280. human spleen homogenate, 4MU-alpha-Gal fluorescence, 40 min. Potency, µM (top dose mostly 80 µM), hits mostly inhibitors. 0.008% of 240,000 active
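Inhibition or activation of alpha-galactosidase in human spleen homogenate is scored by 4-MU fluorescence after 40 min at 37C, pH 5.0, with 1 mM substrate. AC50s come from concentration-response fitted to the Hill equation.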
GAA glycogen: alters human alpha-glucosidase cleavage of glycogen; P10253; recombinant GAA, glycogen substrate, Amplex Red glucose oxidase fluorescence; Potency, µM (titrated, usually from 76.4 µM), usual class: inhibitors; 0.38% of 300,000 active; AID 2100;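 note: the screen sought inhibitors and activators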
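qHTS, 1536-well; enzyme 4 nM final; cpd up to 77 uM; substrate bovine liver glycogen 30 ug; 50 mM citrate/phosphate pH 5.0, 0.01% Tween-20; 37 C, 40 min; Amplex Red detection 45 min RT; Hill fit → AC50.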
N370S GC mod: inhibitors or activators of N370S glucocerebrosidase for Gaucher disease; N370S GC spleen homogenate, 4MU-glucoside fluorescence; Potency, µM (highest dose often 59.4 µM), most hits filed as inhibitors; 0.092% of 330,000 active
GLA inh pH 4.5: blocks human alpha-galactosidase A at pH 4.5. 230,000 tested, under 10 active. purified enzyme, 4-MU-alpha-Gal fluorescence, pH 4.5. activity change, negative = inhibition, % at 105 µM. AID 1467. P06280
Target sequence (P06280 whole entry, looked up): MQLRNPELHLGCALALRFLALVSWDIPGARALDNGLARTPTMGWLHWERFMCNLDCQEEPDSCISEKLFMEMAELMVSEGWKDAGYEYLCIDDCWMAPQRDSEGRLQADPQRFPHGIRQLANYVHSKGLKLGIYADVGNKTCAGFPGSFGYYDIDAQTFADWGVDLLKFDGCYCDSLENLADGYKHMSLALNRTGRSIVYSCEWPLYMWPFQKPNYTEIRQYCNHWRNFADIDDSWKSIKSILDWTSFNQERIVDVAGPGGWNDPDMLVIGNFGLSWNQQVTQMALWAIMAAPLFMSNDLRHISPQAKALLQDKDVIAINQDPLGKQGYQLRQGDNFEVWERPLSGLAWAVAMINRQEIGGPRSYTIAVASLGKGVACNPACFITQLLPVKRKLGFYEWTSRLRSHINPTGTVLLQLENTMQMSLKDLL
GAA spleen mod: inhibits or activates alpha-glucosidase in human spleen homogenate; 0.006% of 240,000 active; human spleen homogenate, 4-MU-alpha-glucoside fluorescence; Potency, µM (top dose mostly 79.9 µM), usual class: inhibitors
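Enzyme source: human spleen homogenate, 1 ug/well. Buffer 50 mM citric acid/K phosphate pH 5.0, 0.01% Tween-20. 4-MU-alpha-glucoside 1 mM; 37 C x 40 min; NaOH/glycine stop; fluorescence.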
GAA inhib: blocks human lysosomal alpha-glucosidase; 0.005% of 200,000 active; purified human GAA, 4-MU-alpha-glucoside fluorescence; AID 1466; P10253; Potency, µM (titrated, usually from 76.9 µM), most hits filed as inhibitors
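qHTS format, compound range up to 77 uM. Human lysosomal enzyme at 4 nM, 400 uM 4-MU glucoside substrate, pH 5.0, 20 min room temperature; fluorescence after alkaline stop gives activity normalized to controls.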
A number is an active result; 0 = inactive; ? = inconclusive; - = no result shown; ! = a repeat was not active; [ ] = another dose, or the depositor's remark. Calls come from the whole dose curve; as a rule, active = well fitted curve in the direction sought with a large enough effect; inconclusive = small, poorly fitted or top-dose-only effect, or another doubt; inactive = no such curve, though single readings can be large; an effect the other way counts as inactive or inconclusive.

SMILES	GLA spleen mod	GAA glycogen	N370S GC mod	GLA inh pH 4.5	GAA spleen mod	GAA inhib
O=C(O)c1cc(NCc2cccs2)ccc1N1CCOCC1	0	9.92µM	0	0	0	0
Cc1ccc(F)c(C2C3C=CCCC3(C)C(=O)N2Cc2ccccc2)c1 (stereo not drawn)	0	-	0	-	0	-
O=C1CC(c2ccc(F)cc2)c2c(c3ccccc3[nH]c2=O)O1 (stereo not drawn)	-	0	-	-	-	-
COc1ccc(N/C(C)=C/C(=O)c2ccccc2)cc1	0	0	0	0	0	0
NC(=NCc1ccc(Cl)cc1Cl)NC(=O)c1nc(Cl)c(N)nc1N	?	-	0	-	?	-
COc1cccc(NC(=S)N(CCCN2CCOCC2)Cc2cn(C)c3ccccc23)c1	0	0	2.8µM	0	0	0
O=C(O)C1OC(Oc2cc3oc(-c4ccccc4)cc(=O)c3c(O)c2O)C(O)C(O)C1O (stereo not drawn)	0	6.3µM	0	0	0	0[15.4 µM]
CNC(=O)[C@]1(C(F)(F)F)C[C@H](CCC2CCCCC2)CCCO1	0	-	0	-	0	-
CCn1c(COc2ccc(C)cc2)nnc1SCC(=O)NCc1ccco1	0	0	0	0	0	0
OCc1cc2c(cn1)[nH]c1ccccc12	0	-	?	-	0	-
COc1cc(-c2nc3ccc(C)cn3c2Nc2ccc3c(c2)OCCO3)ccc1O	0	0	?	0	0	?
O=C(O)c1ccccc1C(=O)NNc1ccc(Cl)cc1	0	11µM	0	0	0	0
Cc1ccc(O)c(NC(=O)c2ccco2)c1	0	?	0	0	0	0
O=c1c(O[C@@H]2O[C@H](CO)[C@@H](O)[C@H](O)[C@H]2O)c(-c2ccc(O)c(O)c2)oc2cc(O)cc(O)c12	0	3.55µM	0	0	0	0[15.4 µM]
CC(=O)Nc1ccc(NC(C)=O)s1	0	8.91µM	0	0	0	0
COc1cccc(-c2nnc3n2N=C(c2c(OC)cccc2OC)CS3)c1OC	0	-	0	-	0	-
Cc1cc(C)cc(N(CC(=O)Nc2ccc(Br)cc2)S(=O)(=O)c2c(C)[nH]c(=O)[nH]c2=O)c1	-	-	1.6µM	-	-	-
COc1ccccc1Nc1nc(N)nc(CN2CCCCC2)n1	0	0	0	0	0	0
COC(=O)C1=C(C(=O)OC)[C@@H]2N(C)c3ccccc3[C@@]23C[C@@H](C(=O)OC)N(S(=O)(=O)c2ccc4c(c2)OCCN4C)C3=N1	0[17.5 µM]	-	0[12.8 µM]	0	0[17.4 µM]	-
N#CC1=C(SCC(=O)c2cc3ccccc3oc2=O)NC(=O)C(C#N)C12CCCC2 (stereo not drawn)	0	22µM	0	0	0	0
Oc1ccc(-c2csc(-c3cccnc3)n2)cc1O	0	7.08µM	0	0	0	-
Cc1ccc(-n2c(=O)c3ccc(C(=O)NCc4ccco4)cc3n(Cc3ccccc3C#N)c2=O)cc1	0	31.6µM!	0	0	0	0
Cc1ccc(CNC(=O)Cc2cccs2)cc1	0	0	0	0	0	0
Cc1[nH]c2ccccc2c1/C=N/NC(N)=S	0	?	0	0	0	-
CCCCCCCCCCCC	0	-	0	-	0	-
SMILES	GLA spleen mod	GAA glycogen	N370S GC mod	GLA inh pH 4.5	GAA spleen mod	GAA inhib
NNc1nc(-c2ccccc2)cc(-c2ccccc2)n1	0	0	0	0	0	0
O=C(O)C1OC(Oc2c(-c3ccc(O)c(O)c3)oc3cc(O)cc(O)c3c2=O)C(O)C(O)C1O (stereo not drawn)	0	3.98µM	0	0	0	0[15.4 µM]
Cc1nnc(N/N=C/c2cc([N+](=O)[O-])c(N3CCC(C)CC3)cc2N2CCC(C)CC2)n1N	0	31.4µM	0	0	0	?
COc1ccc(-c2nc3cccc(C)n3c2NCC2CCCO2)cc1O (stereo not drawn)	0	0	0	0	0	0
O=C(Nc1ccccn1)C(=O)Nc1ccccn1	0	0	0	0	0	0
CCOC(=O)Cc1csc(NC(=O)Cc2ccc(Cl)cc2)n1	0	0	0	0	0	-
CC1(C)C(c2cccs2)=[N+]([O-])C2(CCCCC/C2=N\NC(N)=S)N1O (stereo not drawn)	0	17.6µM	0	0	0	0
CCCOc1ccc(-c2nc(C#N)c(NCCCn3ccnc3)o2)cc1	0	31µM	0	0	0	0
O=C(COc1ccccc1C(=O)N/N=C\c1ccc(O)c(O)c1)N/N=C/c1ccc(O)c(O)c1	0	3.14µM	0[12.8 µM]	0	0	0
CC(=O)c1sc(NS(=O)(=O)c2ccc(C)cc2)nc1C	0	0	0	0	0	0
CCOc1ccc(S(=O)(=O)N(CC(=O)NCCc2ccc(OC)cc2)c2ccccc2)cc1	-	0	-	-	-	-

Assay outcomes as filed in PubChem.
